We go through 13 molecules from PubChem BioAssay (Tox21).

Several values for one entry are separate records, joined by “and”; a condition that tells them apart may be missing. Equal values may be shown once. Records with an inconclusive call do not appear. Some compounds were tested as several samples or in several runs, with calls that do not always agree. Activity calls are given as the source filed them. Calls come from the whole dose curve; as a rule, active = well fitted curve in the direction sought with a large enough effect in the repeat runs; inconclusive = weak or mixed curves; inactive = no such curve, though single readings can be large; an effect the other way counts as inactive or inconclusive.

The nature of assay [1]: A CellTox Green Cytotoxicity Assay to monitor cytotoxicity in HEK293 cells - 40 hour (AID 1224871). Note: nearly all actives have a fitted effect of over 45% in size. Note: potency is the fitted concentration of half-maximal effect. In short, it runs like this: (§1)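 Fluorescence intensity, read at 0, 8, 16, 24, 32 and 40 h of compound treatment, reflected dye binding to DNA of dead HEK293 cells; compounds (23 nL, DMSO) were added 5 h after plating cells with reagent.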
A short description of assay [2]: qHTS RealTime-Glo MT Cell Viability Assay in HEK293 cells - 16 hour (AID 1224872). Note: nearly all actives have a fitted effect of over 50% in size. Note: potency is the fitted concentration of half-maximal effect. In short, it runs like this:
(§2)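 HEK293 cells seeded with NanoLuc/prosubstrate reagent, rested 5 h at 37 C, then dosed and kept at 37 C up to 40 h. Nonlytic real-time luminescence from viable cells read at 0, 8, 16, 24, 32 and 40 h.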
Background: In qHTS, concentration-response curves come from the screen itself.

Assay [3] can be described thus: A CellTox Green Cytotoxicity Assay to monitor cytotoxicity in HEK293 cells - 24 hour (AID 1224875). Note: nearly all actives have a fitted effect of over 45% in size. Note: potency is the fitted concentration of half-maximal effect. Put shortly: as §1
The nature of assay [4]: A CellTox Green Cytotoxicity Assay to monitor cytotoxicity in HepG2 cells - 16 hour (AID 1224876). Note: nearly all actives have a fitted effect of over 45% in size. Note: potency is the fitted concentration of half-maximal effect. In short, it runs like this:
(§3)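 Using 1536-well format, dye-containing HepG2 suspension was seeded, allowed 5 h at 37 C/5% CO2, dosed by pintool with compounds, positive and negative controls, and imaged for fluorescence across 40 h.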

Assay [5] in a line: qHTS RealTime-Glo MT Cell Viability Assay in HepG2 cells - 32 hour (AID 1224877). Note: nearly all actives have a fitted effect of over 55% in size. Note: potency is the fitted concentration of half-maximal effect. In short, it runs like this: (§4)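 HepG2 cells (600/well) were dispensed with RealTime-Glo reagents, incubated 5 h at 37 °C, then treated with compounds in DMSO for up to 40 h. Nonlytic NanoLuc luminescence reflecting viable cells was read at each stated time point.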
Assay [6] is described as follows: A CellTox Green Cytotoxicity Assay to monitor cytotoxicity in HepG2 cells - 24 hour (AID 1224878). Note: nearly all actives have a fitted effect of over 45% in size. Note: potency is the fitted concentration of half-maximal effect. In short, it runs like this:
as §3

The nature of assay [7]: A CellTox Green Cytotoxicity Assay to monitor cytotoxicity in HepG2 cells - 40 hour (AID 1224879). Note: nearly all actives have a fitted effect of over 40% in size. Note: potency is the fitted concentration of half-maximal effect. In short, it runs like this: as §3
Assay [8] is described as follows: qHTS RealTime-Glo MT Cell Viability Assay in HEK293 cells - 0 hour (AID 1224880). In short, it runs like this:
(§5)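 Viable HEK293 cells reduce a cell-permeant prosubstrate; the product diffuses out and is consumed by NanoLuc in the medium to give light. Compounds went in after a 5 h incubation and plates were read over the treatment course.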

Assay [9] in a line: A CellTox Green Cytotoxicity Assay to monitor cytotoxicity in HEK293 cells - 32 hour (AID 1224881). Note: nearly all actives have a fitted effect of over 40% in size. Note: potency is the fitted concentration of half-maximal effect. Put shortly:
as §1

A short description of assay [10]: A CellTox Green Cytotoxicity Assay to monitor cytotoxicity in HepG2 cells - 32 hour (AID 1224883). Note: nearly all actives have a fitted effect of over 50% in size. Note: potency is the fitted concentration of half-maximal effect. Put shortly: as §3
Assay [11] is described as follows: A CellTox Green Cytotoxicity Assay to monitor cytotoxicity in HEK293 cells - 8 hour (AID 1224884). Note: nearly all actives have a fitted effect of over 35% in size. Note: potency is the fitted concentration of half-maximal effect. In short, it runs like this:
as §1

The nature of assay [12]: qHTS RealTime-Glo MT Cell Viability Assay in HepG2 cells - 16 hour (AID 1224885). Note: nearly all actives have a fitted effect of over 50% in size. Note: potency is the fitted concentration of half-maximal effect. In short, it runs like this:
as §4

Assay [13] is described as follows: qHTS RealTime-Glo MT Cell Viability Assay in HEK293 cells - 24 hour (AID 1224886). Note: nearly all actives have a fitted effect of over 50% in size. Note: potency is the fitted concentration of half-maximal effect. Put shortly: as §2
Assay [14] can be described thus: qHTS RealTime-Glo MT Cell Viability Assay in HEK293 cells - 8 hour (AID 1224887). Note: nearly all actives have a fitted effect of over 50% in size. Note: potency is the fitted concentration of half-maximal effect. In short, it runs like this:
as §5

Assay [15] can be described thus: A CellTox Green Cytotoxicity Assay to monitor cytotoxicity in HEK293 cells - 16 hour (AID 1224888). Note: nearly all actives have a fitted effect of over 35% in size. Note: potency is the fitted concentration of half-maximal effect. Put shortly:
as §1

The nature of assay [16]: A CellTox Green Cytotoxicity Assay to monitor cytotoxicity in HepG2 cells - 8 hour (AID 1224890). Note: nearly all actives have a fitted effect of over 45% in size. Note: potency is the fitted concentration of half-maximal effect. In short, it runs like this: as §3
Assay [17] is described as follows: qHTS RealTime-Glo MT Cell Viability Assay in HepG2 cells - 0 hour (AID 1224889). Note: nearly all actives have a fitted effect of over 50% in size. Put shortly:
as §4

Assay [18] can be described thus: qHTS RealTime-Glo MT Cell Viability Assay in HepG2 cells - 8 hour (AID 1224873). Note: nearly all actives have a fitted effect of over 55% in size. In short, it runs like this:
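HepG2 cells mixed with RealTime-Glo MT reagents (NanoLuc plus cell-permeant prosubstrate) were seeded at 600 cells/well, incubated 5 h at 37 C/5% CO2, then pinned with compounds in DMSO; nonlytic luminescence tracked viability during 40 h treatment.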

Assay [19] is described as follows: qHTS RealTime-Glo MT Cell Viability Assay in HEK293 cells - 40 hour (AID 1224874). To be noted: RealTime-Glo luminescence; max response: stronger effect = lower value. Put shortly:
as §5

Assay [20] in a line: A CellTox Green Cytotoxicity Assay to monitor cytotoxicity in HepG2 cells - 0 hour (AID 1224882). Note: nearly all actives have a fitted effect of over 35% in size. Note: potency is the fitted concentration of half-maximal effect. Put shortly: as §3

Take `C=CC(=O)OCCn1c(=O)n(CCOC(=O)C=C)c(=O)n(CCOC(=O)C=C)c1=O`: the Potency was 21.9 µM (active) in assay [1]; 11 µM (active) in assay [2]; 49 µM (active) in assay [3]; 49 µM (active) in [4]; 24.5 µM (active) in [5]; 49 µM (active) in [6]. Moreover, the Potency is 21.9 µM (active) in [7]; 34.7 µM (active) in [9]; 43.6 µM (active) in assay [10]; 15.5 µM (active) in assay [12]; 11 µM (active) in [13]. The Potency entry in assay [8], in [11], in assay [14], in [15] and in assay [16] was “inactive” throughout.

Regarding `Cc1cc(CCN2CCN(c3nsc4ccccc34)CC2)cc2c1NC(=O)CC2(C)C`, the Potency in assay [1] is 49 µM (active); in [2], 13.8 µM (active); in assay [3], 49 µM (active); in assay [5], 54.9 µM (active); in assay [12] it was 54.9 µM (active); in [13], 6.92 µM (active). The Potency was 21.9 µM (active) in assay [14] and 49 µM (active) in [15]. The Potency entry in assay [8], in assay [17] and in [16] was “inactive” each time.

On to `On1ccccc1=S`, for which the Potency in [1] was 1.09 µM (active); in [2] it was 3.85 µM (active); in [4], 1.93 µM (active); in assay [5], 0.485 µM (active); in assay [6], 0.432 µM (active); in [7], 0.385 µM (active). The results for the Potency in assay [9], in assay [10] and in assay [13] were 1.22 µM (active), 0.385 µM (active) and 3.85 µM (active), respectively. In addition, the Potency result in assay [8], in assay [11], in [15], in assay [17] and in assay [16] was “inactive” in each case.

Regarding `C[C@H]1[C@H]2CC[C@H]3[C@@H]4CC=C5C[C@@H](N(C)C)CC[C@]5(C)[C@H]4CC[C@]23CN1C`, the Potency result in assay [1], in [2], in assay [3], in assay [5], in [7] and in assay [8] was “inactive” in each case. The Potency result in assay [9], in assay [10], in assay [11], in assay [12], in assay [13] and in assay [14] was “inactive” throughout. The Potency entry in assay [15] is “inactive”.

Turning to `OCCN(CCO)c1nc(N2CCCCC2)c2nc(N(CCO)CCO)nc(N3CCCCC3)c2n1`, the Potency in assay [1] was 19 µM (active); in [19], 26.8 µM (active); in assay [3], 21.3 µM (active); in assay [4], 23.9 µM (active); in assay [6], 23.9 µM (active); in [7] it was 23.9 µM (active). The Potency in [9] is 19 µM (active); in assay [20], 23.9 µM (active); in assay [10], 23.9 µM (active); in assay [15], 12 µM (active); in assay [16], 23.9 µM (active). The Potency entry in [18], in [5], in assay [8], in [12] and in assay [17] was “inactive” throughout.

For the molecule `NC(=O)C1(N2CCCCC2)CCN(CCCN2c3ccccc3CCc3ccc(Cl)cc32)CC1`, the Potency in assay [1] is 26.8 µM (active); in [2], 21.3 µM (active); in assay [5] it was 23.9 µM (active); in assay [6], 23.9 µM (active); in [7], 23.9 µM (active); in assay [10], 23.9 µM (active). Moreover, the Potency is 23.9 µM (active) in [12], 21.3 µM (active) in assay [13] and 23.9 µM (active) in assay [14]. For the same molecule, the Potency entry in assay [8], in assay [20] and in [17] was “inactive” each time.

On to `O=c1cc(-c2ccc(O)cc2)oc2cc(O)cc(O)c12`, for which the Potency result is “inactive and 43.6 µM (active)” in assay [1]; “inactive and 27.5 µM (active)” in assay [4]; “inactive and 34.7 µM (active)” in [6]; 38.9 µM (active) in [7]; “inactive and 38.9 µM (active)” in assay [10]; “inactive and 38.9 µM (active)” in assay [16]. In addition, the Potency result in assay [18], in assay [3], in [5], in assay [8], in assay [9] and in assay [20] was “inactive” in each case. Also, the Potency entry in assay [11], in assay [12], in [14], in assay [15] and in [17] was “inactive” each time.

As to `CCC1OCC(COc2ccc(Oc3ccccc3)cc2)O1` (centres undefined), the Potency result in [1], in [18], in [3], in assay [4], in assay [5] and in assay [6] was “inactive” in each case. Besides, the Potency result in assay [7], in [8], in assay [9], in [20], in assay [10] and in [11] was “inactive” throughout. The Potency entry in [12], in assay [15], in assay [17] and in assay [16] was “inactive” each time.

On to `N=C1N=C(N)c2ccccc21`, for which the Potency entry in [1], in assay [18], in assay [3], in [8], in assay [9] and in [20] was “inactive” throughout. Further, the Potency entry in assay [11], in assay [14], in assay [17] and in assay [16] was “inactive” in each case. The Potency in [19] is 24.5 µM (active); in assay [7], 43.6 µM (active); in assay [13], 24.5 µM (active).

Regarding `CCN(CC)CCNC(=O)c1c(C)[nH]c(/C=C2\C(=O)Nc3ccc(F)cc32)c1C`, the Potency in assay [1] is 23.9 µM (active); in assay [2], 10.7 µM (active); in assay [3], 23.9 µM (active); in assay [4], 21.3 µM (active); in assay [5], 19 µM (active); in assay [6], 19 µM (active). The Potency in assay [7] is 9.52 µM (active); in assay [9] it was 23.9 µM (active); in assay [20], 21.3 µM (active); in [10], 10.7 µM (active); in assay [11], 23.9 µM (active); in assay [12], 21.3 µM (active). Moreover, the Potency in assay [13] was 9.52 µM (active); in assay [14], 21.3 µM (active); in assay [15], 23.9 µM (active); in assay [16], 19 µM (active). Further, the Potency result in assay [8] was “inactive”.

Take `CCCCN1C(=O)[C@@H]([C@H](O)C2CCCCC2)NC(=O)C12CCN(Cc1ccc(Oc3ccc(C(=O)O)cc3)cc1)CC2`: the Potency entry in assay [1], in [2], in [3], in assay [4], in assay [5] and in assay [6] was “inactive” in each case. In addition, the Potency result in assay [7], in assay [8], in [9], in assay [20], in assay [10] and in assay [11] was “inactive” throughout. Also, the Potency result in [12], in assay [13], in [14], in [15], in [17] and in [16] was “inactive” throughout.

With `Oc1ccc(Cl)cc1Sc1cc(Cl)ccc1O`, the Potency is 38.8 µM (active) and inactive in [1]; 21.8 µM (active) in assay [2]; 19.5 µM (active) and 23.9 µM (active) in assay [19]; 43.6 µM (active) in assay [6]; 48.9 µM (active) and 26.8 µM (active) in assay [7]; 43.6 µM (active) and inactive in assay [9]. The Potency is 48.9 µM (active) and 26.8 µM (active) in [10]; 19.5 µM (active) and 23.9 µM (active) in assay [13]; 24.5 µM (active) in assay [14]. Further, the Potency result in assay [4], in [8], in assay [20], in assay [11], in [17] and in assay [16] was “inactive” throughout.

As for `CCC(Cl)C(Cl)C(Cl)CC(Cl)C(Cl)C(C)Cl` (centres undefined), the Potency entry in assay [1], in assay [18], in assay [3], in assay [4], in assay [5] and in assay [6] was “inactive” in each case. For the same molecule, the Potency result in [7], in assay [8], in [9], in [20], in assay [10] and in [11] was “inactive” each time. The Potency entry in assay [12], in [13], in assay [17] and in assay [16] was “inactive” in each case.
